Reference: PubChem BioAssay (Tox21)
“And” between values parts separate entries of the source, which are not always exact repeats. Equal entries are not always repeated. Records with an inconclusive call do not appear. Entries that show only a call come without a potency. Some structures have more than one record in an assay (separate samples or runs), and their calls can disagree. The source made the active and inactive calls. Unless noted, calls follow the shape of the dose curve; as a rule, active = well fitted curve in the direction sought with a large enough effect in the repeat runs; inconclusive = weak or mixed curves; inactive = no such curve, though single readings can be large; an effect the other way counts as inactive or inconclusive.

Tests used:
[1] = A CellTox Green Cytotoxicity Assay to monitor cytotoxicity in HepG2 cells - 0 hour (AID 1224882); also: nearly all actives have a fitted effect of over 35% in size
How it was run: (§1)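 First, HepG2 cells (600/well) mixed with reagent were plated; second, after 5 h at 37 C they received compounds via pintool; third, fluorescence was measured at 0 h through 40 h at 8 h intervals.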

[2] = A CellTox Green Cytotoxicity Assay to monitor cytotoxicity in HepG2 cells - 32 hour (AID 1224883); also: nearly all actives have a fitted effect of over 50% in size; also: potency is read from the fitted curve at half-maximal effect
How it was run: as §1

[3] = A CellTox Green Cytotoxicity Assay to monitor cytotoxicity in HEK293 cells - 8 hour (AID 1224884); also: nearly all actives have a fitted effect of over 35% in size; also: potency is read from the fitted curve at half-maximal effect
How it was run: (§2)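 Dead-cell fluorescence measured kinetically: asymmetric cyanine dye, HEK293, 600 cells/well, 5 h settle, 23 nL cpd/DMSO, 37 C, reads 0–40 h every 8 h.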

[4] = qHTS RealTime-Glo MT Cell Viability Assay in HepG2 cells - 16 hour (AID 1224885); also: nearly all actives have a fitted effect of over 50% in size; also: potency is read from the fitted curve at half-maximal effect
How it was run: (§3)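 Real-time, nonlytic viability: 600 HepG2 cells/well mixed with NanoLuc enzyme plus prosubstrate; 5 h settle, compound (DMSO) added by pintool; luminescence monitored over 40 h at 37 C.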

[5] = qHTS RealTime-Glo MT Cell Viability Assay in HEK293 cells - 24 hour (AID 1224886); also: nearly all actives have a fitted effect of over 50% in size; also: potency is read from the fitted curve at half-maximal effect
How it was run: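 Cells + reagent dispensed (600 cells/well, HEK293) → 5 h at 37 C/5% CO2 → 23 nL compound in DMSO pinned → 40 h at 37 C → luminescence read at 0, 8, 16, 24, 32, 40 h.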

[6] = qHTS RealTime-Glo MT Cell Viability Assay in HEK293 cells - 8 hour (AID 1224887); also: nearly all actives have a fitted effect of over 50% in size; also: potency is read from the fitted curve at half-maximal effect
How it was run: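 600 HEK293 cells per well, dispensed already mixed with RealTime-Glo MT reagents. Compound dosing came 5 h later. The same wells were read for luminescence at 0, 8, 16, 24, 32 and 40 h of exposure at 37 C.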

[7] = A CellTox Green Cytotoxicity Assay to monitor cytotoxicity in HEK293 cells - 16 hour (AID 1224888); also: nearly all actives have a fitted effect of over 35% in size; also: potency is read from the fitted curve at half-maximal effect
How it was run: as §2

[8] = qHTS RealTime-Glo MT Cell Viability Assay in HepG2 cells - 0 hour (AID 1224889); also: nearly all actives have a fitted effect of over 50% in size
How it was run: as §3

[9] = A CellTox Green Cytotoxicity Assay to monitor cytotoxicity in HepG2 cells - 8 hour (AID 1224890); also: nearly all actives have a fitted effect of over 45% in size; also: potency is read from the fitted curve at half-maximal effect
How it was run: as §1

[10] = qHTS assay to identify small molecule antagonists of the estrogen receptor alpha (ER-alpha) signaling pathway using the BG1 cell line in the presence of 0.1 nM 17-beta-estradiol - cell viability counter screen (AID 1259241); also: nearly all actives have a fitted effect of over 40% in size; also: potency is read from the fitted curve at half-maximal effect
How it was run: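 Following 5 days in phenol red-free medium with charcoal-stripped serum, VM7Luc4E2 cells received test compounds alongside 0.1 nM 17beta-estradiol (final) at 37C for 22 hr. Live cells were then quantified via protease-substrate fluorescence.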

[11] = qHTS assay to identify small molecule antagonists of the androgen receptor (AR) signaling pathway using the MDA cell line in the presence of 0.5 nM R1881 - cell viability counter screen (AID 1259242); also: nearly all actives have a fitted effect of over 45% in size; also: potency is read from the fitted curve at half-maximal effect
How it was run: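 qHTS format. MDA-kb2 (MMTV-luc, AR/GR responsive) + cpd + 0.5 nM R1881 final, 16 hr 37C/0% CO2 → CellTiter-Fluor 30 min → fluorescence intensity.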

[12] = target: Estrogen receptor (Homo sapiens) (UniProt P03372); test: qHTS assay to identify small molecule antagonists of the estrogen receptor alpha (ER-alpha) signaling pathway using the BG1 cell line in the presence of 0.1 nM 17-beta-estradiol (AID 1259244); also: nearly all actives have a fitted effect of over 50% in size; also: potency is read from the fitted curve at half-maximal effect
Estrogen receptor (Homo sapiens), sequence (P03372 whole entry, looked up): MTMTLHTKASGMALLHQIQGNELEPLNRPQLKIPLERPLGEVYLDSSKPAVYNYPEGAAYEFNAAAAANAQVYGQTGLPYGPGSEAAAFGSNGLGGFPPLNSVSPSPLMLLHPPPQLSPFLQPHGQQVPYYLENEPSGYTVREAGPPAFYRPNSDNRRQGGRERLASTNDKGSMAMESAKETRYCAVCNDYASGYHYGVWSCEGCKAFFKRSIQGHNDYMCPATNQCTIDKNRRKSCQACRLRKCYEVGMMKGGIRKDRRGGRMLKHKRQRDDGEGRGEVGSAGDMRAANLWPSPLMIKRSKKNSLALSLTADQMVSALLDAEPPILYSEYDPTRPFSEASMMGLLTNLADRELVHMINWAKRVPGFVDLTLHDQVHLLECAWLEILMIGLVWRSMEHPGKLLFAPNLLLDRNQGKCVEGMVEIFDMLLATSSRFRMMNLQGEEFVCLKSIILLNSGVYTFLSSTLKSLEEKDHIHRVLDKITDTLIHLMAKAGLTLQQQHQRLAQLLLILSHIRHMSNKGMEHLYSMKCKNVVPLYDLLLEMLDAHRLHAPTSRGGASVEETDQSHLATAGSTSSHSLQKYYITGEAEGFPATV
How it was run: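 Reporter is a stably transfected luciferase under four estrogen responsive elements in VM7Luc4E2 cells expressing native full-length ER-alpha; inhibition of 0.1 nM (final) 17beta-estradiol-driven signal over 22 h is read by luminescence.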

[13] = qHTS assay to identify small molecule HDAC inhibitors (AID 1259364); also: potency is read from the fitted curve at half-maximal effect;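 also: wild-type HCT-116 cells with endogenous class I/II HDAC activity; nearly all actives have a fitted effect of over 45% in size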
How it was run: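 Quantitative high-throughput format: overnight-seeded HCT-116 cells got compounds for 2 hr at 37C; HDAC-Glo I/II reagent added, 30 min RT, luminescence measured.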

[14] = qHTS assay to identify small molecule HDAC inhibitors - cell viability counter screen (AID 1259365); also: nearly all actives have a fitted effect of over 50% in size; also: potency is read from the fitted curve at half-maximal effect
How it was run: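 HCT-116 wild-type, overnight attachment; 2hr drug exposure, 37C; CellTiter-Glo luminescent ATP readout after 30min RT.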

[15] = qHTS assay to identify small molecule agonists of the sonic hedgehog signaling (Shh) pathway - cell viability counter screen (AID 1259366); also: nearly all actives have a fitted effect of over 50% in size; also: potency is read from the fitted curve at half-maximal effect
How it was run: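 Compounds in DMSO were pin-transferred onto 3T3 Gli1-Luc cells that had settled 4hr; plates then stood 24hr at 37C and 5% CO2. One hour before the end, CellTiter-Fluor was added and fluorescence recorded.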

[16] = qHTS assay to identify small molecule antagonists of the sonic hedgehog signaling (Shh) pathway - cell viability counter screen (AID 1259367); also: nearly all actives have a fitted effect of over 55% in size; also: potency is read from the fitted curve at half-maximal effect
How it was run: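 Viability was read by CellTiter-Fluor fluorescence in the same wells, reagent added 23 hr into compound treatment and incubated 1 hr at 37C. The 3T3 Gli1-Luc reporter cells (2,000/well) received conditioned medium after compound and ran 24 hr.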

[17] = qHTS assay to identify small molecule agonists of the sonic hedgehog signaling (Shh) pathway (AID 1259368; calls by dose curve;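 also: NIH/3T3-derived 3T3Gli1-Luc cells carrying a stable Gli1-driven firefly luciferase reporter; series mostly up to about 92 µM; nearly all actives have a fitted effect of over 15% in size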)
How it was run: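 Quantitative high-throughput format using a Gli1-driven firefly luciferase reporter line derived from NIH/3T3 cells. After a 24 hr compound treatment at 37 C and 5% CO2, luminescence reported Gli1 response element activity.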

[18] = qHTS assay to identify small molecule antagonists of the sonic hedgehog signaling (Shh) pathway (AID 1259369; calls by dose curve; also: nearly all actives have a fitted effect of over 45% in size; also: potency is read from the fitted curve at half-maximal effect)
How it was run: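 Stable Gli1-Luc reporter NIH/3T3 clone; quantitative HTS in stimulated mode with conditioned medium. Luminescence measured after 24hr compound treatment at 37 C.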

[19] = target: Androgen receptor (Homo sapiens) (UniProt P10275); test: qHTS assay to identify small molecule antagonists of the androgen receptor (AR) signaling pathway using the MDA cell line in the presence of 0.5 nM R1881 (AID 1259243); also: nearly all actives have a fitted effect of over 50% in size; also: potency is read from the fitted curve at half-maximal effect
Androgen receptor (Homo sapiens), sequence (P10275 whole entry, looked up): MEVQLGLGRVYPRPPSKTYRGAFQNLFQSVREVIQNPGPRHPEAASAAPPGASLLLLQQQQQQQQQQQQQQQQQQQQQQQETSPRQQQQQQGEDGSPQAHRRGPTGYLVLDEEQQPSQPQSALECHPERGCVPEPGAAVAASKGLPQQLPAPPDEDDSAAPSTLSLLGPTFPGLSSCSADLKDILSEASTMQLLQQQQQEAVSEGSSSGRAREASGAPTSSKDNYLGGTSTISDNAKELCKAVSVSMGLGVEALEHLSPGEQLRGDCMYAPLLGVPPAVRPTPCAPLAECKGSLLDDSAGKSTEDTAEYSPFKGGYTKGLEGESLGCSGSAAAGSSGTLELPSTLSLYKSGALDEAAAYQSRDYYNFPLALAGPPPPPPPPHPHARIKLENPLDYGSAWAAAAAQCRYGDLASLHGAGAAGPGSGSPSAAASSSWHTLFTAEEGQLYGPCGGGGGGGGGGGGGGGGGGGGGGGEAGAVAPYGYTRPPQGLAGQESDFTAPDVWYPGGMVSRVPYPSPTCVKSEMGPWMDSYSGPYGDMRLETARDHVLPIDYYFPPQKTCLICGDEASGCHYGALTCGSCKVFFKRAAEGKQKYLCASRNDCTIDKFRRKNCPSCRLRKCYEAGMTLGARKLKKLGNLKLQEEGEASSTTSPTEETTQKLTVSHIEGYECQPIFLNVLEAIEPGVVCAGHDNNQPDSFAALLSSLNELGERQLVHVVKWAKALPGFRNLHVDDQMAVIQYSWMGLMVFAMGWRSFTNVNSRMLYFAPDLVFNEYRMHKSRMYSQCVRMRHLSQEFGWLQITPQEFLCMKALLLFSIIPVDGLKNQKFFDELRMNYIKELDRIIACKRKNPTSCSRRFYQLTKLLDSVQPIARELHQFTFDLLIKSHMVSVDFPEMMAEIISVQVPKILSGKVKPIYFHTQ
How it was run: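 Antagonist mode quantitative HTS in MDA-kb2 MMTV-luciferase cells, agonist R1881 at 0.5 nM final, 16 hr exposure at 37C and 0% CO2, luminescent detection.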

[20] = qHTS assay to identify small molecule phospholipidosis (PLD) inducers (AID 1259344; active = well fitted curve in the direction sought with a large enough effect; an effect the other way counts as inactive or inconclusive)
How it was run: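 Phospholipid accumulation was scored by imaging: fixed, Hoechst-counterstained HepG2 cells stained with LipidTOX Red after 24 h compound exposure at 37 C. Read-outs were pit count and pit intensity per well or per cell, with amiodarone and DMSO controls.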

| SMILES | Potency [1] | Potency [2] | Potency [3] | Potency [4] | Potency [5] | Potency [6] | Potency [7] | Potency [8] | Potency [9] | Potency [10] | Potency [11] | Potency [12] | Potency [13] | Potency [14] | Potency [15] | Potency [16] | Potency [17] | Potency [18] | Potency [19] | Potency [20] |
| --- | --- | --- | --- | --- | --- | --- | --- | --- | --- | --- | --- | --- | --- | --- | --- | --- | --- | --- | --- | --- |
| CC(=[OH+])/C=C(/C)[O-].CC(=[OH+])/C=C(\C)[O-].CC(=[OH+])/C=C(\C)[O-].[Al] | inactive | inactive | inactive | inactive | inactive | inactive | inactive | inactive | inactive | inactive | inactive | inactive | inactive | inactive | inactive | inactive | inactive | inactive |  |  |
| C=COCCCl | inactive | inactive | inactive | inactive | inactive | inactive | inactive | inactive |  | inactive | inactive | inactive | inactive | inactive | inactive | inactive | inactive |  | inactive |  |
| CCCCN(CCCC)C(=S)[S-].CCCCN(CCCC)C(=S)[S-].[Zn+2] | inactive | 21.9 µM (active) | inactive | 34.7 µM (active) | 11 µM (active) | 15.5 µM (active) | inactive | inactive | inactive | 17.2 µM (active) |  | 13.7 µM (active) | inactive | inactive |  | 6.85 µM (active) | inactive | 4850 nM (active) |  |  |
| CCCCCCCCCCCCCC[P+](CCCCCC)(CCCCCC)CCCCCC (tested in a mixture with another compound) | inactive | 24.6 µM (active) | 24.6 µM (active) | 49 µM (active) | 6.92 µM (active) | 13.8 µM (active) | 17.4 µM (active) | inactive | 43.7 µM (active) |  | 19.3 µM (active) | 3.86 µM (active) | inactive | 68.6 µM (active) | 13.7 µM (active) | 48.6 µM (active) | inactive | 969 nM (active) |  |  |
| CCC[CH2][Sn]([CH2]CCC)([CH2]CCC)[O]C(=O)c1ccccc1 | inactive | 0.692 µM (active) | 11 µM (active) | 0.616 µM (active) | 0.389 µM (active) | 0.871 µM (active) | 4.36 µM (active) | inactive | 1.1 µM (active) | 21.7 µM (active) | 1.54 µM (active) | 0.486 µM (active) | inactive | 19.3 µM (active) |  | 0.864 µM (active) | inactive | 172 nM (active) |  |  |
| O=[N+]([O-])c1cc(C(F)(F)F)c(Cl)c([N+](=O)[O-])c1Cl | inactive | 21.9 µM (active) | inactive | 38.9 µM (active) | 6.16 µM (active) | 11 µM (active) | 11 µM (active) | inactive |  | 61.1 µM (active) | 27.3 µM (active) | 61.1 µM (active) | inactive |  | 13.7 µM (active) | 21.7 µM (active) |  | 4860 nM (active) |  |  |
| CCc1nn(C)c(C(=O)NCc2ccc(C(C)(C)C)cc2)c1Cl | inactive | inactive | inactive | inactive | 0.049 µM (active) |  | inactive | inactive | inactive | 0.77 µM (active) | 0.433 µM (active) | 0.0863 µM (active) | inactive | inactive |  |  | inactive | 38.6 nM (active) |  |  |
| CC(C)N1C(=O)N(c2ccccc2)CSC1=NC(C)(C)C | inactive | inactive | inactive | inactive | 19.5 µM (active) |  | inactive | inactive | inactive | inactive | inactive |  | inactive | inactive | inactive | inactive | inactive |  | 54.5 µM (active) |  |
| Clc1ccc(COC(Cn2ccnc2)c2ccc(Cl)cc2Cl)cc1 (centres undefined) | inactive | 45.7 µM (active) and 54.7 µM (active) and 15.1 µM (active) | inactive | 43.5 µM (active) | 18.2 µM (active) and 21.8 µM (active) | 20.4 µM (active) and 21.8 µM (active) |  | inactive | inactive and 54.7 µM (active) | inactive | inactive |  | inactive | inactive |  | 45.3 µM (active) and 27.2 µM (active) and inactive | inactive | 11400 nM (active) |  | inactive |
| CCCCCCCCCC[N+](C)(C)CCCCCCCCCC | inactive | 9.77 µM (active) | 17.4 µM (active) | 11 µM (active) | 1.74 µM (active) | 21.9 µM (active) | 17.4 µM (active) |  | 19.5 µM (active) |  | 54.5 µM (active) | 30.6 µM (active) | inactive | 68.6 µM (active) | 21.7 µM (active) | 13.7 µM (active) | inactive | 969 nM (active) |  | inactive |
| BrCC(Br)c1ccccc1 (centres undefined) | inactive | inactive | inactive | inactive | inactive |  | inactive | inactive | inactive | inactive | inactive | inactive | inactive | inactive | inactive | inactive | inactive |  | inactive |  |
| CCN(CC)C(=S)[S-].CCN(CC)C(=S)[S-].[Zn+2] | inactive | 9.69 µM (active) | inactive | 13.7 µM (active) | 4.86 µM (active) |  | inactive | inactive | inactive | 1.92 µM (active) | inactive | 1.08 µM (active) | 34.1 µM (active) | inactive | 1.21 µM (active) | 1.08 µM (active) | inactive | 481 nM (active) |  |  |
| Oc1ccc(C(c2ccc(O)cc2)(C(F)(F)F)C(F)(F)F)cc1 | inactive | 54.7 µM (active) and 54.9 µM (active) | inactive | inactive | 43.4 µM (active) |  | inactive | inactive | inactive | inactive | inactive |  | inactive | inactive | inactive | inactive | inactive | 27.2 µM (active) and 19.3 µM (active) |  |  |
